{"source": "the supplement of paper PMC9023506", "note": "Counter-ions that a name gives are not always drawn."}
{"system": "Danio rerio larvae (5 dpf)", "experiment": "optomotor response to blue moving lines, difference vs DMSO (percentage points (treated minus DMSO)); higher = more of the behaviour than the DMSO vehicle control", "conditions": "10 µM; exposure time: 3 h pre-incubation + 3 h imaging", "experimental": "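5-dpf wild-type zebrafish larvae were imaged in 96-well plates. They were treated with 190 Tocris FDA-approved drugs at 10 µM (1 µl/ml DMSO) for 3 h before and 3 h during imaging at 28.5 °C, 48 larvae per drug. Automated image analysis gave % time moving and optomotor responses. Values are drug group mean minus DMSO vehicle mean (n=844), in percentage points, for 10 behaviours.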"}
{"smiles": "COc1ccccc1OCC(O)CN1CCN(CC(=O)Nc2c(C)cccc2C)CC1", "note": "(stereo not given) [Ranolazine dihydrochloride]", "optomotor response to blue moving lines": 13.8}
{"smiles": "Nc1cc(N2CCCCC2)nc(N)[n+]1[O-]", "note": "[Minoxidil]", "optomotor response to blue moving lines": -6.76}
{"smiles": "CCN(Cc1ccncc1)C(=O)C(CO)c1ccccc1", "note": "(stereo not given) [Tropicamide]", "optomotor response to blue moving lines": 0.00192}
{"smiles": "COc1cc2nccc(Oc3ccc(NC(=O)C4(C(=O)Nc5ccc(F)cc5)CC4)cc3)c2cc1OC", "optomotor response to blue moving lines": -8.79}
{"smiles": "CN(C)CCC[C@@]1(c2ccc(F)cc2)OCc2cc(C#N)ccc21", "note": "[Escitalopram oxalate]", "optomotor response to blue moving lines": 1.97}
{"smiles": "CO[C@H]1/C=C/O[C@@]2(C)Oc3c(C)c(O)c4c(O)c(c5c(nc6cc(C)ccn65)c4c3C2=O)NC(=O)/C(C)=C\\C=C\\[C@H](C)[C@H](O)[C@@H](C)[C@@H](O)[C@@H](C)[C@H](OC(C)=O)[C@@H]1C", "note": "[Rifaximin]", "optomotor response to blue moving lines": 9.62}
{"smiles": "CN1CCN(CCCN2c3ccccc3Sc3ccc(Cl)cc32)CC1", "note": "[Prochlorperazine dimaleate]", "optomotor response to blue moving lines": 12.2}
{"smiles": "NS(=O)(=O)c1cc2c(cc1Cl)NC(C1CC3C=CC1C3)NS2(=O)=O", "note": "(stereo not given) [Cyclothiazide]", "optomotor response to blue moving lines": -7.83}
{"smiles": "CC(=O)NC[C@H]1CN(c2ccc(N3CCOCC3)c(F)c2)C(=O)O1", "note": "[Linezolid]", "optomotor response to blue moving lines": -4.03}
{"smiles": "CN1CC[C@@H](NC(=O)Nc2ccc(C#N)cc2)C[C@@H]1c1nc2ccccc2[nH]1", "optomotor response to blue moving lines": 3.76}
{"smiles": "CCc1c2c(nc3ccc(OC(=O)N4CCC(N5CCCCC5)CC4)cc13)-c1cc3c(c(=O)n1C2)COC(=O)[C@]3(O)CC", "optomotor response to blue moving lines": 1.97}
{"smiles": "CN[C@H]1CC[C@@H](c2ccc(Cl)c(Cl)c2)c2ccccc21", "note": "[Sertraline hydrochloride]", "optomotor response to blue moving lines": -9.96}
{"smiles": "CN(C)C(=N)NC(=N)N", "note": "[Metformin hydrochloride]", "optomotor response to blue moving lines": 22.6}
{"smiles": "O=C(NCC1CCCCN1)c1cc(OCC(F)(F)F)ccc1OCC(F)(F)F", "note": "(stereo not given) [Flecainide acetate]", "optomotor response to blue moving lines": 9.21}
{"smiles": "Nc1ncn([C@H]2C[C@H](O)[C@@H](CO)O2)c(=O)n1", "note": "[Decitabine]", "optomotor response to blue moving lines": -0.954}
{"smiles": "Cc1ccc(N(CC2=NCCN2)c2cccc(O)c2)cc1", "note": "[Phentolamine Mesylate]", "optomotor response to blue moving lines": 16.3}
{"smiles": "CCCCCCCCc1ccc(CCC(N)(CO)CO)cc1", "optomotor response to blue moving lines": -1.76}
{"smiles": "Cc1nnc(C(C)C)n1C1C[C@H]2CC[C@@H](C1)N2CC[C@H](NC(=O)C1CCC(F)(F)CC1)c1ccccc1", "note": "(stereo in doubt) [Maraviroc]", "optomotor response to blue moving lines": -0.85}
{"smiles": "CN(CCOc1ccc(CC2SC(=O)NC2=O)cc1)c1ccccn1", "note": "(stereo not given) [Rosiglitazone]", "optomotor response to blue moving lines": -12.4}
{"smiles": "Cc1cc2c(s1)Nc1ccccc1N=C2N1CCN(C)CC1", "note": "[Olanzapine]", "optomotor response to blue moving lines": 16}
{"smiles": "CCN(CC)CCNC(=O)c1c(C)[nH]c(/C=C2\\C(=O)Nc3ccc(F)cc32)c1C", "note": "[Sunitinib malate]", "optomotor response to blue moving lines": -5.69}
{"smiles": "CN1CC(=O)N2[C@H](c3ccc4c(c3)OCO4)c3[nH]c4ccccc4c3C[C@@H]2C1=O", "note": "[Tadalafil]", "optomotor response to blue moving lines": -3.81}
{"smiles": "CNC(=O)c1ccccc1Sc1ccc2c(/C=C/c3ccccn3)n[nH]c2c1", "note": "[Axitinib]", "optomotor response to blue moving lines": 13.5}
{"smiles": "CN1CCC[C@@H]1Cc1c[nH]c2ccc(CCS(=O)(=O)c3ccccc3)cc12", "note": "[Eletriptan hydrobromide]", "optomotor response to blue moving lines": 5.86}
{"smiles": "CC(=O)O[C@]1(C(C)=O)CC[C@H]2[C@@H]3C=C(C)C4=CC(=O)CC[C@]4(C)[C@H]3CC[C@@]21C", "note": "[Megestrol Acetate]", "optomotor response to blue moving lines": -7.55}
{"smiles": "COc1ccccc1Oc1c(NS(=O)(=O)c2ccc(C(C)(C)C)cc2)nc(-c2ncccn2)nc1OCCO", "note": "[Bosentan]", "optomotor response to blue moving lines": -2.84}
{"smiles": "CC(C)(C(=O)c1cccnc1)c1cccnc1", "note": "[Metyrapone]", "optomotor response to blue moving lines": -8.19}
{"smiles": "CC(C)OC(=O)C(C)(C)Oc1ccc(C(=O)c2ccc(Cl)cc2)cc1", "note": "[Fenofibrate]", "optomotor response to blue moving lines": 12.7}
{"smiles": "CCC(C)(C)C(=O)O[C@H]1C[C@@H](C)C=C2C=C[C@H](C)[C@H](CC[C@@H]3C[C@@H](O)CC(=O)O3)[C@H]21", "note": "[Simvastatin]", "optomotor response to blue moving lines": -4.79}
{"smiles": "COCCCOc1cc(C[C@@H](C[C@H](N)[C@@H](O)C[C@H](C(=O)NCC(C)(C)C(N)=O)C(C)C)C(C)C)ccc1OC", "note": "[Aliskiren hemifumarate]", "optomotor response to blue moving lines": -5.15}
{"smiles": "COc1cc2ncnc(Nc3ccc(F)c(Cl)c3)c2cc1OCCCN1CCOCC1", "note": "[Iressa]", "optomotor response to blue moving lines": 5.63}
{"smiles": "OC(CNCC(O)C1CCc2cc(F)ccc2O1)C1CCc2cc(F)ccc2O1", "note": "(stereo not given) [Nebivolol hydrochloride]", "optomotor response to blue moving lines": -16.6}
{"smiles": "C[C@]12CCC(=O)C=C1CC[C@@H]1[C@@H]2[C@@H](O)C[C@@]2(C)[C@H]1CC[C@]2(O)C(=O)CO", "note": "[Hydrocortisone]", "optomotor response to blue moving lines": 8.43}
{"smiles": "COc1c(C)c2c(c(O)c1C/C=C(\\C)CCC(=O)OCCN1CCOCC1)C(=O)OC2", "note": "[Mycophenolate mofetil]", "optomotor response to blue moving lines": 16.8}
{"smiles": "CN(C)CCc1c[nH]c2ccc(Cn3cncn3)cc12", "note": "[Rizatriptan benzoate]", "optomotor response to blue moving lines": 3.13}
{"smiles": "CN1CCN2c3ncccc3Cc3ccccc3C2C1", "note": "(stereo not given) [Mirtazapine]", "optomotor response to blue moving lines": -2.95}
{"smiles": "Nc1nc2[nH]cc(CCc3ccc(C(=O)N[C@@H](CCC(=O)O)C(=O)O)cc3)c2c(=O)[nH]1", "note": "[Pemetrexed]", "optomotor response to blue moving lines": 1.87}
{"smiles": "O=C(O[C@@H]1C[C@@H]2C[C@H]3C[C@H](C1)N2CC3=O)c1c[nH]c2ccccc12", "note": "[Dolasetron mesylate]", "optomotor response to blue moving lines": 0.622}
{"smiles": "CCOc1nc2cccc(C(=O)O)c2n1Cc1ccc(-c2ccccc2-c2noc(=O)[nH]2)cc1", "note": "[Azilsartan]", "optomotor response to blue moving lines": 7.48}
{"smiles": "CN(C)CCc1c[nH]c2ccc(C[C@H]3COC(=O)N3)cc12", "note": "[Zolmitriptan]", "optomotor response to blue moving lines": 9.9}
